# Rows were chosen to be rich in hits. Some 10% of all compounds tested hit in one or more screens of this group.
# Six1-Eya2 inh = inhibitors of human Six1/Eya2 interaction; activity change, % (no concentration beside the values); 360,000 tested, 0.56% active; AlphaScreen GST-Six1/His-Eya2 binding, biochemical; active compounds read low; in the data active means activity change below about -65%; inconclusive means mostly about -30% to -63%
#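 AlphaScreen luminescence read after one hour at 37 °C in darkness. Pin-transferred compounds met GST-Six1 and His-Eya2 protein (5X stock 250 nM/500 nM) plus glutathione donor and Ni-chelate acceptor beads (5X, 50 ug/mL).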
# G9a block = G9a (human) methyltransferase inhibition; Q96KQ7; G9a H3K9 monomethylation, AlphaScreen, 2 h; Potency, µM (titrated, usually from 102 µM), actives largely listed as inhibitors; 350,000 tested, 8.8% active; AID 504332; further: nearly all actives have a fitted effect of over 75% in size
#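 G9a (20 nM) was preincubated 15 min with compound, then reacted 2 h at room temperature with 500 nM biotin-H3K9 peptide and 20 µM SAM. Monomethyl-H3K9 detected by AlphaScreen using anti-H3K9me1 antibody.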
# HP1b binding inh = inhibitors of HP1-beta chromodomain binding to methylated histone tails. P83916. AlphaScreen HP1-beta / biotin-H3K9me3 peptide binding. Potency, µM (titrated, usually from 114 µM), usual class: inhibitors. 390,000 tested, 0.56% active; further: nearly all actives have a fitted effect of over 70% in size
#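 AlphaScreen: HP1-beta (50 nM) preformed 30 min with biotin-H3(1-18)K9me3 peptide (50 nM) in PBS pH 7.4, 0.01% Tween-20. Compound added for 30 min at RT, then streptavidin donor/nickel chelate acceptor beads (10 ug/mL) for 30 min.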
# CtBP-E1A inh = blocks the CtBP interaction with E1A | 340,000 tested, 0.49% active | AlphaScreen GST-E1A/His-CtBP binding, 1536-well; active compounds read low | activity change, % (concentration not given with the values); in the data active means activity change below about -65%; inconclusive means mostly about -30% to -63%
#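 Steps: dispense buffer (Tris pH 8.0, NaCl 300 mM, TCEP 1 mM, BSA, Tween 20); add 5X protein mix (GST-E1A, His-CtBP, 125 nM each); pin 23 nL compound; 2 h at 37 °C, dark; add 5X beads (50 ug/mL); 1 h; read.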
# BAZ2B inh = BAZ2B (human) inhibition. Q9UIF8. AlphaScreen BAZ2B-H3K14Ac peptide displacement. Potency, µM (top dose mostly 114 µM), hits mostly inhibitors. 360,000 tested, 4.4% active; further: nearly all actives have a fitted effect of over 60% in size
#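 BAZ2B 50 nM plus b-H3(5-23)K14Ac 50 nM, PBS pH 7.4/0.01% Tween-20, 30 min RT; compound added (max 110 uM), 30 min RT; streptavidin donor/Ni-chelate acceptor beads 10 ug/mL final, 20 min dark; AlphaScreen read.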
# JMJD2A Tudor inh = blocks the human JMJD2A Tudor domain; AlphaScreen JMJD2A-Tudor / H3K4me3 peptide binding; AID 504339; 390,000 tested, 4.4% active; O75164; Potency, µM (top dose mostly 114 µM), actives largely listed as inhibitors; further: nearly all actives have a fitted effect of over 50% in size
# A number is an active result; 0 = inactive; ? = inconclusive; - = no result shown; [ ] = remark or other dose. Unless noted, the call rests on the fitted dose curve; in most records, active means well fitted inhibition curve with a large enough effect; inconclusive means small, poorly fitted or top-dose-only effect; inactive means no such curve, though single readings can be large or run the other way.
SMILES,Six1-Eya2 inh,G9a block,HP1b binding inh,CtBP-E1A inh,BAZ2B inh,JMJD2A Tudor inh
CCOc1ccc(NC(=O)CSc2nnc3c(n2)[nH]c2ccc(S(=O)(=O)N4CCCCC4)cc23)cc1,-,-,0,-,-,0
Cc1c(C(=O)N2CCN(S(=O)(=O)c3ccc(F)cc3)CC2)oc2ccccc12,0,50µM,0,0,0,0
CCN(C(=S)Nc1cc(S(=O)(=O)N2CCOCC2)ccc1Cl)c1cccc2ccccc12,0,1.8µM,0,0,?,0
COc1ccc(-c2cc(C(F)(F)F)c(C#N)c(SCC(=O)Nc3ccc(F)cc3)n2)cc1,-,0,0,-,0,0
Fc1ccc(C(NCCc2ccccc2)c2nnc(-c3ccccc3Cl)o2)cc1 (stereo not given),-,0,0,-,0,0
Cc1cc(C)c(S(=O)(=O)N2CCOC2CNC(=O)C(=O)NCCCn2ccnc2)c(C)c1 (stereo not given),-70,-,0,?,13µM,50µM
CN(C(=O)COC(=O)CCc1c[nH]c2ccccc12)C(c1ccccc1)c1ccccc1,0,12.6µM,0,0,?,?
COCCn1c(=O)c(C)nc2cnc(N3CCNCC3)nc21,-,0[12.7 µM],-,-,-,-
COc1ccc(/C=N/NC(=O)Cn2nc(C)c([N+](=O)[O-])c2C)cc1,0,0,0,0,0,79.4µM
CCCSC1=N/C(=C\C=C\c2ccco2)C(=O)S1,?,14µM,35µM,0,11µM,16µM
Cc1ccc(S(=O)(=O)N2CCCCC2C(=O)N2CCN(Cc3ccccc3)CC2)cc1 (stereo not given),0,11µM,0,0,?,0
Cc1ccc(-c2nc3cc(NC(=O)c4cc(Br)ccc4Cl)ccc3o2)cc1,-,?,0,-,?,0
CC1=C(C(=O)OCc2ccccc2)C(c2ccc(Cl)cc2Cl)NC(=O)N1CCCCCC(=O)O (stereo not given),0,?,0,0,?,0
O=C(O)C(c1ccccc1)N1C(=O)/C(=C/c2cccs2)SC1=S (stereo not given),0,-,0,?,0,4µM
O=C(Cc1ccccc1)Nc1ccccc1N1CCOCC1,0,0[0.0925 µM],0,0,0,0
Cn1ncc([N+](=O)[O-])c1C(=O)Nc1cccc(Cl)c1,0,0[0.501 µM],0,-,0,0
O=C(NCc1ccccc1)c1cccn1-c1nnc(N2CCCCC2)s1,-,0,0,-,0,0
Cc1ccc(S(=O)(=O)n2nc(-c3ccccc3)nc2NCc2ccc(Cl)cc2)cc1,-,0,0,-,0,0
COc1cc(/C=N/N(C)C)cc(Br)c1O,0,14µM,0,0,0,0
CCCNC(=O)CN1C(=O)NC(Cc2c[nH]c3ccccc23)C1=O (stereo not given),0,0,0,0,0,50µM
CCOc1ccc(-c2nc(CNC(=O)NC3CCCCC3)c(C)o2)cc1,-,0,0,-,0,0
Cc1nccn1CCc1n[nH]c(=S)n1Cc1ccccc1,0,2µM,0,0,0,40µM
Cc1cc(C)cc(NC(=O)CN2C(=O)c3ccccc3Sc3ncccc32)c1,-,0,0,-,0,0
CCC(C)NC(=O)NC(=O)CSc1nnc(-c2ccccc2F)n1C1CC1 (stereo not given),0,35µM,0,0,0,0
CCC(C)Nc1nc(N)c([N+](=O)[O-])c(Nc2ccccc2OC)n1 (stereo not given),0,44.7µM,?,0,?,?
SMILES,Six1-Eya2 inh,G9a block,HP1b binding inh,CtBP-E1A inh,BAZ2B inh,JMJD2A Tudor inh
COc1ccc(C(=O)OCC(=O)c2cc(OC)ccc2OC)c(OC)c1,0,0,0,0,0,0
CCOC(=O)c1cccc(NC(=O)CC2C(=O)N(c3ccc(F)cc3)C(=O)N2C(C)C)c1 (stereo not given),-,0,0,-,0,0
N/C(=N\OS(=O)(=O)c1ccccc1)c1ccccn1,?,?,0,0,22µM,3.5µM
O=C1C(Cl)=C(N2CCOCC2)C(=O)N1c1cccc(C(F)(F)F)c1,0,79.4µM,0,0,0,0
O=C(Nc1ccc(F)cc1)Nc1cc(S(=O)(=O)N2CCOCC2)ccc1N1CCCC1,0,35µM,0,0,?,0
O=C(Nc1ccccc1-c1nc2ccccc2s1)c1cc(Cl)cc(Cl)c1,-,0,0,-,0,0
O=C(O)COc1ccccc1/C=N/NC(=O)CSc1nc2ccccc2c(=O)n1-c1ccccc1,0,0,0,0,?,0

# Screening data from PubChem BioAssay.
